Measured values taken from PubChem BioAssay (NCI).
The panel holds about 79,000 compounds, 15% with a hit somewhere; the sample as a whole holds those more often. No stated cut-off is given here; in the data, active means growth inhibition above about 70%; inactive means the rest.

Key:
[1] = NCI Yeast Anticancer Drug Screen. Data for the rad50 strain (AID 155);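 further: 0% = growth of vehicle-only cultures of the same strain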; conditions: S. cerevisiae rad50 strain growth inhibition; at 50.0 µM; active compounds read high
Summary of the method: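 Vehicle-treated cultures provide the reference for the growth inhibition reported for compound-exposed, repair-deficient yeast.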

[2] = NCI Yeast Anticancer Drug Screen. Data for the mec2-1 strain (AID 157); conditions: S. cerevisiae mec2-1 strain, at 50.0 µM, active compounds read high
Summary of the method: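 Cells of the genetically defined mec2-1 yeast strain are incubated with test compound. Inhibition of growth is calculated against vehicle-treated controls.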

[3] = NCI Yeast Anticancer Drug Screen. Data for the sgs1 mgt1 strain (AID 161);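 further: 0% = growth of cultures given vehicle only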; conditions: S. cerevisiae sgs1 mgt1 strain, at 50.0 µM, active compounds read high
Summary of the method: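 Mutant yeast exposed to compound; growth scored against vehicle-only wells.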

[4] = NCI Yeast Anticancer Drug Screen. Data for the cln2 rad14 strain (AID 165);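 further: 0% = growth equal to vehicle treated cultures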; conditions: S. cerevisiae cln2 rad14 strain, at 50.0 µM, active compounds read high
Summary of the method: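 The screen exposed genetically defined yeast (cln2 rad14) to test compounds and scored growth inhibition relative to vehicle-treated controls.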

[5] = NCI Yeast Anticancer Drug Screen. Data for the bub3 strain (AID 167); conditions: S. cerevisiae bub3 mutant strain, at 50.0 µM, active compounds read high
Summary of the method: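 Mutant yeast screening strain plus compound; vehicle-treated cultures serve as the 0% inhibition reference.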

[6] = NCI Yeast Anticancer Drug Screen. Data for the mlh1 rad18 strain (AID 175); conditions: S. cerevisiae mlh1 rad18 strain growth inhibition; at 50.0 µM; active compounds read high
Summary of the method: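 Compound-treated yeast growth, normalised to vehicle controls. Strain bears defined DNA repair mutations.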

Measured: growth inhibition

CC(C)=C1C(=O)C[C@]2(C)C/C=C(\C)CC/C=C(\C)CC[C@@H]12
inactive: [1] 39.5% | [2] 40.9% | [3] 62.5% | [4] 46.2% | [5] 58.9% | [6] 38.8%

CC(=O)N(C)C
inactive: [1] -9.9% | [2] -2.05% | [3] 12.9% | [4] 6% | [5] -2.3% | [6] -6.5%

CN1C(=O)C(Cc2cnc[nH]2)NC1=S (centres undefined)
inactive: [1] 11.5% | [2] 25.1% | [3] 22.6% | [4] -7.5% | [5] 10.7% | [6] 1.1%

Cc1cc(N(CCC#N)CCC#N)ccc1/C(N=Nc1ccc(Cl)cc1)=N\NC(=O)c1cc(Cl)ccc1O
inactive: [1] -16.6% | [2] -16.1% | [3] -31.1% | [4] -20.2% | [5] -29.6% | [6] -59.5%

CCOC(=O)NC(=S)NC(C)c1ccccc1 (centres undefined)
inactive: [1] -10.2% | [2] 10.6% | [3] 35.5% | [4] -8.85% | [5] 15% | [6] 1.15%

O=C(COc1ccc(Cl)c(Cl)c1)Nc1ccc(C(=O)CCl)cc1
inactive: [1] 6% | [2] 31.3% | [3] 19.4% | [4] -3.35% | [5] 42.5% | [6] 9.3%

OC1CNc2c(ccc3ccccc23)C1 (centres undefined)
inactive: [1] 10.7% | [2] -26.4% | [3] -13.4% | [4] -17% | [5] -38% | [6] -6.25%

c1ccc(-c2ccc(-c3c(-c4ccccc4)ccc(-c4ccccc4)c3-c3ccccc3)cc2)cc1
inactive: [1] 20.8% | [2] -0.7% | [3] -10.1% | [4] 20.9% | [5] -2.85% | [6] -1.4%

c1cc2c3c(c1)ccc1ccc4cccc(c4c13)O2
inactive: [1] -26.4% | [2] -2.4% | [3] -24.2% | [4] -0.7% | [5] -3.45% | [6] -47.9%

CC/C(C)=N/NC(=O)c1ccc([N+](=O)[O-])cc1
inactive: [1] 22.7% | [2] 12% | [3] 20.8% | [4] 8.6% | [5] 0.95% | [6] 16.6%

COc1ccc(C2(C=O)CN(C)CN2)cc1 (centres undefined)
inactive: [1] -7.2% | [2] -3.95% | [3] -14.7% | [4] -21.2% | [5] -13.8% | [6] -7.2%

N#CC(c1ccccc1)c1ccccn1 (centres undefined)
inactive: [1] 5.9% | [2] 8.35% | [3] 8.75% | [4] -9.2% | [5] 5.5% | [6] 2.75%

CC(=O)Nc1ccc(S(=O)(=O)c2ccc(NC(C)=O)cc2)cc1
inactive: [1] -10.6% | [2] -10.1% | [3] -48.5% | [4] -6.2% | [5] -26.5% | [6] -40.8%

COc1ccc(C2SCC(=O)N2NC(=O)c2ccc(NC(C)=O)cc2)c(OC)c1 (centres undefined)
inactive: [1] -27.7% | [2] -7.5% | [3] -23.2% | [4] 12.1% | [5] -22% | [6] -11.7%

CC1=CC[P+](Cc2ccccc2)(c2ccccc2)C1 (centres undefined)
inactive: [1] -25.4% | [2] 14.7% | [3] 22.2% | [4] 4.35% | [5] 8.2% | [6] 8.8%

Cc1c(Cl)cccc1NC(=O)C(=O)C1C(=O)CC(C)(C)CC1=O
inactive: [1] 10.6% | [2] 6.8% | [3] -1.2% | [4] 7.85% | [5] 15.2% | [6] 18.8%

Cc1nc([N+](=O)[O-])cn1/C=C/Cn1cc([N+](=O)[O-])nc1C
inactive: [1] -3.25% | [2] -18.9% | [3] 5% | [4] 6.65% | [5] -25.7% | [6] 4.8%

CSc1cc(Cl)c(C)cc1S(=O)(=O)NC(=O)NNc1ccccn1
inactive: [1] -4.3% | [2] -1.6% | [3] 8.15% | [4] -2.05% | [5] -1.5% | [6] 21%

CCCCS(=O)(=O)C1CCCC1=O (centres undefined)
inactive: [1] -3.5% | [2] 5.5% | [3] -2.55% | [4] -7.1% | [5] 1.45% | [6] 1.9%

Cc1ccc(NC(=O)Nc2ccccc2Cl)cc1Cl
inactive: [1] 12.6% | [2] 17.5% | [3] 6.1% | [4] -20.4% | [5] 4.75% | [6] -4.55%

NCC1(N2CCOCC2)C2CCCC21CNc1ccccc1 (centres undefined)
inactive: [1] -37.2% | [2] -46.1% | [3] -16% | [4] -4.65% | [5] -35.1% | [6] -21%

C=C1C(=O)OC2(C)CCC1CC1OC1(C)CCC=C(C)CCC2O (centres undefined)
inactive: [1] 3.7% | [2] -39.1% | [3] 17.4% | [4] 8% | [5] -17.7% | [6] -39.5%

Cc1ccc(NC(=S)NC2CCCCC2)cc1Cl
inactive: [1] -2.4% | [2] 43% | [3] 29.4% | [4] -24.9% | [5] 42.3% | [6] 26.6%

O=C1CCCC2OC2[C@H]2CCCCCC[C@@H]12 (some centres undefined)
inactive: [1] 2.5% | [2] 0.9% | [3] 4.8% | [4] 3.15% | [5] -2.35% | [6] 7.85%
